# PfHsp90 set2 = growth inhibition of PfHsp90-expressing yeast, primary screen, antimalarial PfHsp90 inhibitor project, S. cerevisiae, BacTiter-Glo luminescence, single point, set 2. BacTiter-Glo ATP, 48 h; yeast lacking PDR1 and PDR3 efflux regulators. inhibition, % at 9.4 µM. 310,000 tested, 0.32% active. AID 504621, 2011;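 active = every replicate shows inhibition above about 80%, whatever the replicate mean, limit read from the data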;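 also: 0% = DMSO neutral controls and 100% = 20 µM radicicol positive controls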
# NALP1 inh = NALP1 inflammasome inhibitors in reconstituted yeast, colorimetric, S. cerevisiae, triplicate retest; S. cerevisiae NALP1/ASC/caspase-1 growth, X-gal OD620, 72 h; inhibition, % at 10 µM; 280,000 tested, 0.61% active; in the data active = inhibition mostly above about 24%, no sharp cut-off; inactive = mostly below about 32%
# tim23-1 inh = growth inhibitors of tim23-1 mutant yeast, primary screen, luminescence, uHTS; 330,000 tested, 1.3% active; S. cerevisiae tim23-1 growth, BacTiter-Glo luminescence, 24 h; inhibition, % at 20 µM; AID 463212, 2010;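 active = growth inhibition of the mutant yeast at or above 50%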;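 also: temperature-sensitive mutant grown at 25 °C; plate controls were DMSO-treated mutant yeast for no effect and medium wells lacking yeast for full effect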
# TIM10 inh = growth inhibitors of isogenic TIM10 control yeast, primary screen, counter-screen for tim10-1 yeast inhibitor project, luminescence, uHTS. inhibition, % at 10 µM. 330,000 tested, 1.4% active. AID 463195, 2010. S. cerevisiae TIM10 strain growth, BacTiter-Glo luminescence, 24 h;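 active = inhibition of 40% or more at the single tested concentration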;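 also: wild-type TIM10 isogenic control strain grown at permissive 25 °C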
# tim10-1 inh = growth inhibitors of tim10-1 mutant yeast, primary screen, luminescence, uHTS; S. cerevisiae tim10-1 ts strain growth, BacTiter-Glo, 24 h; inhibition, % at 20 µM; 330,000 tested, 2.2% active; AID 463190, 2010;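 active = inhibition of at least 40%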;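 also: mutant grown at 25 °C; 0% = DMSO wells with yeast and 100% = wells holding no yeast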
# NALP3 yeast inh = NALP3 inflammasome inhibitors in reconstituted yeast, primary screen, luminescence, uHTS | 330,000 tested, 0.39% active | inhibition, % at 10 µM | Yeast reconstituted NLRP3/ASC/caspase-1, beta-gal luminescence, 24 h | AID 2825, 2010;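 active = inhibition of 50% or more; inactive = inhibition below 50%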;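 also: plate controls were induced DMSO wells for no effect and uninduced yeast grown without galactose for full effect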
# tim10-1 confirm = growth inhibitors of tim10-1 mutant yeast, confirmation, single concentration, luminescence, S. cerevisiae; shares compounds with tim10-1 inh; S. cerevisiae tim10-1 ts strain growth, BacTiter-Glo, 24 h; inhibition, % at 20 µM; 7,400 tested, 56% active;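 active = inhibition of yeast growth at or above a set limit in either of two repeat tests at 20 µM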;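 also: tim10-1 mutant grown at permissive 25 °C to find synthetic lethal compounds; 0% = DMSO yeast wells and 100% = medium wells without yeast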
# TIM10 conf = growth inhibitors of wild-type TIM10 yeast, confirmation, counter-screen for tim10-1 synthetic lethality project, single concentration, luminescence, S. cerevisiae; 4,600 tested, 63% active; shares compounds with TIM10 inh; inhibition, % at 10 µM; S. cerevisiae tim10 strain growth, BacTiter-Glo luminescence, 24 h;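 active = inhibition of yeast growth at or above a set limit in either of two replicates at 10 µM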;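 also: this counterscreen used the strain with wild-type TIM10; 0% = yeast with DMSO and 100% = medium wells lacking yeast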
# tim23-1 confirm = tim23-1 mutant yeast growth inhibitors, confirmation, luminescence, single concentration | shares compounds with tim23-1 inh | S. cerevisiae tim23-1 growth, BacTiter-Glo luminescence, 24 h | inhibition, % at 20 µM | 4,400 tested, 83% active;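 active = inhibition above about 39% in either of two replicate wells at 20 µM, limit read from the data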;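 also: temperature-sensitive tim23-1 mutant grown at 25 °C; 0% = DMSO wells with yeast and 100% = medium wells without yeast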
# Active calls of the source: *; nt = not tested or not shown. Sampled rows, rich in hits. Any-hit rate of the full collection: about 4.2%.
SMILES,PfHsp90 set2,NALP1 inh,tim23-1 inh,TIM10 inh,tim10-1 inh,NALP3 yeast inh,tim10-1 confirm,TIM10 conf,tim23-1 confirm
Nc1[nH]c2cc([N+](=O)[O-])ccc2c1-c1ccccn1,5,22,6,-13,16,34,nt,nt,nt
O=C(NC12CC3CC(CC(C3)C1)C2)c1ccc([N+](=O)[O-])o1,0,4,64*,34,57*,33,67*,nt,51*
O=C(NCCc1ccccc1)C1CCC(CNS(=O)(=O)c2ccc(F)cc2)CC1 (stereo not given),-18,11,13,5,22,5,nt,nt,nt
O=C(c1ccc([N+](=O)[O-])cc1[N+](=O)[O-])n1cnc2ccccc21,-2,-1,73*,59*,69*,16,76*,52*,84*
O=C(Nc1cccc(S(=O)(=O)NCc2ccco2)c1)c1cccc(Cl)c1,11,nt,12,4,1,12,nt,nt,nt
O=C1C2C(c3ccccc3)CC=CC2[C@H](c2ccc(C(F)(F)F)cc2)N1Cc1ccccc1 (stereo not given in full),-13,nt,65*,75*,66*,12,52*,44*,66*
CC(C)CNC(=O)c1cnn2c(C(F)(F)F)cc(C(F)(F)F)nc12,nt,0,-4,1,-3,20,nt,nt,nt
Cc1cccc(OCCN2CSC(=S)N(C)C2)c1,-27,-8,59*,26,42*,49,14,nt,76*
C/C(=N\Nc1nc(C)cc(-c2ccccc2)n1)c1ccc(C)o1,-28,21,52*,45*,49*,11,32*,8,49*
CC1CCN(C(=O)CSc2ccc(-c3cccnc3)nn2)CC1,13,14,17,1,-14,13,nt,nt,nt
O=C1C(SCCO)=C(SCCO)C(=O)c2ccccc21,-6,nt,80*,52*,86*,32,93*,38*,75*
CCOC(=O)C1=C(Cc2ccc(Cl)cc2)C(=O)c2ccccc2C1=O,105*,29,67*,57*,64*,1,67*,58*,63*
Cc1ccc(S(=O)(=O)N2CCN(Cc3ccccc3C(F)(F)F)CC2)cc1,nt,4,16,-11,13,20,nt,nt,nt
COc1cc(S(=O)(=O)N2CCN(c3ccccc3)CC2)ccc1Cl,-19,-9,13,3,-3,2,nt,nt,nt
O=S(=O)(c1ccccc1)N1CCN(Cc2cccc(Br)c2)CC1,nt,nt,13,-11,22,17,nt,nt,nt
CCN(CC)c1ccc2c(c1)oc(=O)c1c(Cl)cc(=O)oc12,-21,3,73*,89*,78*,6,82*,61*,81*
Cc1ccc(C(=O)Nc2ccc(S(=O)(=O)N3CCCC3)cc2)o1,-21,13,30,10,7,1,nt,nt,nt
COc1ccc(S(=O)(=O)N2CCCCCC2)cc1NC(=O)CN1C(=O)NC(C)(c2ccccc2)C1=O (stereo not given),-2,nt,19,0,20,20,nt,nt,nt
Cc1ccc(/C(N)=N/OC(=O)c2cccs2)cc1,0,45,73*,80*,48*,9,60*,88*,24
CC(=O)OCC1=C(C(=O)O)N2C(=O)[C@@H](NC(=O)Cc3ccccc3)[C@H]2SC1,-2,nt,nt,nt,nt,nt,nt,nt,nt
Oc1ccc(Cl)cc1-c1cc(-c2ccccc2)n[nH]1,4,14,60*,55*,43*,14,36*,58*,22
O=C(NC(=S)N(CC1CCC1)CC1CCCO1)c1cccc([N+](=O)[O-])c1 (stereo not given),-6,-56,34,17,28,20,nt,nt,nt
COc1ccccc1NC(=S)N1CCCCCC1,14,-2,1,-2,-21,11,nt,nt,nt
O=C(CCCSc1nc2ccccc2c(=O)[nH]1)c1ccc(F)cc1,-76,6,20,-9,-6,44,nt,nt,nt
CC1=NOC(=O)/C1=C/c1ccc(-c2ccc(Cl)cc2)o1,105*,4,65*,65*,44*,15,8,69*,-90
SMILES,PfHsp90 set2,NALP1 inh,tim23-1 inh,TIM10 inh,tim10-1 inh,NALP3 yeast inh,tim10-1 confirm,TIM10 conf,tim23-1 confirm
Cc1ccc(OCC(=O)N[C@@H](C)c2nnc3ccccn23)cc1C,-31,14,-13,-10,-4,14,nt,nt,nt
COc1ccc(Cl)cc1NC(=S)NCCc1ccc(S(N)(=O)=O)cc1,-17,-15,-9,15,7,12,nt,nt,nt
Cc1cccc(CN2C(=O)/C(=C\c3ccc(C(=O)NCCCN4CCN(C)CC4)cc3)Oc3ccccc32)c1,53,35,62*,5,44*,18,-18,nt,46*
O=[N+]([O-])c1cccc(-c2csc(Nc3ccccc3)n2)c1,-11,0,86*,64*,50*,0,59*,66*,67*
O=S(=O)(c1ccc2c(c1)OCCO2)N1CCN(Cc2ccc3c(c2)OCO3)CC1,nt,4,60*,50*,47*,9,46*,51*,63*
CC(=O)c1ccc(OCC(=O)Nc2ccc3c(c2)CCC3)cc1,-42,1,-11,-16,-72,8,nt,nt,nt
O=C(NC(=S)NC1CCCCC1)c1ccccc1[N+](=O)[O-],-15,-1,63*,21,45*,5,26,nt,48*
Cc1ccc(NC(=O)C/C(N)=N/OC(=O)c2ccccc2)cc1,-15,7,51*,69*,55*,16,76*,80*,75*
CNC(=O)c1c(C)nn(-c2ccc(F)c(Cl)c2)c1-c1cc(C)on1,nt,-4,8,-2,3,0,nt,nt,nt
Cc1ccc2[nH]c3c(=O)n(CC(=O)NCCCN4CCN(c5ccc(F)cc5)CC4)ncc3c2c1,-29,12,-8,5,7,6,nt,nt,nt
Cc1ccc(C(=O)NC(=S)NNC(=O)c2ccccc2[N+](=O)[O-])cc1,-31,14,61*,47*,47*,11,42*,61*,49*
CN(Cc1ccon1)C(=O)C1CCC(=O)N(CCc2ccc(Cl)cc2)C1 (stereo not given),16,8,-1,-3,0,7,nt,nt,nt
CCOC(=O)/C(C#N)=C\c1cc(OC)c(OC)cc1[N+](=O)[O-],-2,0,30,25,32,8,nt,nt,nt
